# Reference: PubChem BioAssay AID434939 (The Scripps Research Institute Molecular Screening Center, 2010)
# Among all 2,300 compounds or so, about 2,000 (87%) were called active. So high a share suggests a set chosen from earlier hits. Not all results are given here. A number with no mark means an inactive call. Cut-off read from the data, not from the text of the source: active = activation above about 11%; inactive = the rest.
# Biological target: Nuclear receptor subfamily 1 group I member 2 (Homo sapiens) (UniProt O75469)
# Test: human PXR activators, counter-screen for AHR activator project, cell-based, luciferase luminescence (AID 434939);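 note: human hepatoma DPX-2 cells expressing full-length human PXR; 0% = DMSO and 100% = reference agonist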
# Conditions: cell-based PXR reporter, at 11.6 µM, stronger effect = higher value
# Chain of Nuclear receptor subfamily 1 group I member 2 (Homo sapiens) (O75469 whole entry, looked up): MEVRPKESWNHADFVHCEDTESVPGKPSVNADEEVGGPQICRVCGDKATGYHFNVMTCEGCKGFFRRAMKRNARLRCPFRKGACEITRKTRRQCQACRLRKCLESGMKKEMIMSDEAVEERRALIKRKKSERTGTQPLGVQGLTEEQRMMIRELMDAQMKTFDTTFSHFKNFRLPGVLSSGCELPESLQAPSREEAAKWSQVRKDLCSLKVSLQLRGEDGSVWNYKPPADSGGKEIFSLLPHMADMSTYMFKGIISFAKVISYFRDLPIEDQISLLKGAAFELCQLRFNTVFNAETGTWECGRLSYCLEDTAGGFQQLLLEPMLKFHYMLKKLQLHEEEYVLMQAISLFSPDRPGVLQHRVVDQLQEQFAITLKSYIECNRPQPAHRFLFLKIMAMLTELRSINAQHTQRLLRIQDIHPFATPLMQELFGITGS
row,Structure (SMILES),activation
1,Cn1c(C(=O)NCCc2ccsc2)cc2c(=O)n(C)c3ccccc3c21,75.7% (active)
2,CCn1ccnc1CN(C)Cc1nc(-c2ccc3c(c2)OCO3)no1,37.5% (active)
3,CCOC(=O)c1ccc2[nH]c3c(c2c1)CCCC3NC=O (centres undefined),5.7%
4,Cc1nc2sc(C(=O)c3ccccc3)c(N)c2c2c1CCCC2,69.6% (active)
5,CNC(=O)c1ccc2nc(NC(C)=O)sc2c1,9.52%
6,Brc1ccc(C2CC(c3ccccc3)=Nc3ccccc3N2)cc1 (centres undefined),39.7% (active)
7,O=C(Cn1c(NCCO)nc2ccccc21)c1ccc(Cl)cc1Cl,31.4% (active)
8,C/C(=N/NC(=S)Nc1ccccc1)c1ccc2c(c1)OCO2,76.5% (active)
9,CCOc1ccccc1NC(=O)c1cccnc1,24.9% (active)
10,CCC(C)NCC(=O)Nc1ccc([N+](=O)[O-])cc1C(=O)Nc1ccccc1F (centres undefined),40.5% (active)
11,COc1cc(/C=N/N=C(\N)c2nonc2N)cc(OC)c1OC,14.7% (active)
12,Cc1cccc(N=Nc2c(O)[nH]c3ccc(F)cc23)c1,16.1% (active)
13,Brc1ccc(C2=CC(c3ccco3)n3ncnc3N2)cc1 (centres undefined),15% (active)
14,O=C(CSc1cccc2cccnc12)N/N=C/c1cccnc1,10.2% (active)
15,C=CCNC(=O)CSc1nc2sc(C)c(C)c2c(=O)[nH]1,16.4% (active)
16,Cc1ccc(NC(=O)NNC(=O)c2sccc2-n2cccc2)cc1,27% (active)
17,O=C(Nc1ccc(C(F)(F)F)cc1)c1cccc(-n2cnnn2)c1,16.3% (active)
18,S=c1nc2ccccc2c2nc(-c3cccnc3)[nH]n12,24.9% (active)
19,Brc1ccc(-c2noc(-c3ccccc3)n2)o1,20.2% (active)
20,Cc1nn2c3cc(N4CCOCC4)ccc3nc2c2ccccc12,63.2% (active)
21,O=C(Cn1cncn1)N/N=C/c1c2ccccc2cc2ccccc12,13.7% (active)
22,COc1cccc(-n2c(SCC(=O)NC3CCCCC3)nc3n[nH]c(C)c3c2=N)c1,160% (active)
23,O=C(Nn1c(-c2ccc(Cl)cc2)nc2ccccc2c1=O)c1cccnc1Cl,14.3% (active)
24,COc1ccc2nc(Nc3nc(-c4ccncc4)cs3)sc2c1,38.6% (active)
25,CSc1ccc(C#N)cc1NC(=O)c1ccc(Cl)cc1,18.5% (active)
26,O=C(N/N=C/c1c[nH]c2ccccc12)c1cc2ccccc2o1,7.59%
27,O=C(CCCCn1c(=O)[nH]c2ccccc2c1=O)NCc1ccc2c(c1)OCO2,37.2% (active)
28,CCNC(=S)N1CCC(c2nc3cc(C)c(C)cc3[nH]2)CC1,21.2% (active)
29,Cn1c(SCC(=O)c2ccccc2)ncc(C(=O)Nc2ccc(F)cc2)c1=O,13.1% (active)
